Data published in PubChem BioAssay.
Measured potencies and affinities stand elsewhere. Values without a mark were called inactive. No rule for the calls is given here.

Each molecule was assayed against Melanocortin receptor 4 (Homo sapiens) (UniProt P32245) (assay: MC4R antagonists, dose response, counter-screen for LGR2 antagonist project, cell-based, plate reader, cherry pick (AID 743444)). Conditions: MC4R-expressing cells, antagonist mode; series mostly up to 35 µM; activity change, negative = inhibition: at the top concentration.

| SMILES | activity change, negative = inhibition |
| --- | --- |
| CC(C)(C)c1nc2ccc(Cl)cn2c1CC1CCCCC1 | -36.7% |
| COc1cccc(C#Cc2ccc([C@@H]3[C@@H](CO)N(C(=O)C4CCC4)[C@H]3C#N)cc2)c1 | -28.4% |
| O=[N+]([O-])c1cc(S(=O)(=O)N2CCCCCC2)ccc1Cl | 46.7% |
| Cc1ccc(NC(=O)c2ncn(CC(=O)N3CCN(c4ccccn4)CC3)n2)cc1C | 43.8% |
| CC(C)OC(=O)c1ccc(NCc2cc(O)ccc2O)cc1Cl | 36.8% |
| c1ccc(COc2cccc(-c3cc4nc(NCCCn5ccnc5)ccn4n3)c2)cc1 | -3.54% |
| COc1ccc2cc(C#N)c(Nc3cccc(F)c3)nc2c1 | 81.7% |
| CC(C)(C)c1ccc(Cn2c(=O)cnc3ccccc32)cc1 | 112% |
| Oc1ccc(-c2csc(-c3cccnc3)n2)c(O)c1 | 18.2% |
| O=C(c1ccc2c(c1)OCCO2)C1CCN(S(=O)(=O)c2ccc(F)cc2)CC1 | 68.4% |
| COc1ccccc1N1CCN(C(=O)c2sc3nc(-c4ccc(F)cc4)cn3c2C)CC1 | -16.4% |
| COc1ccc(-c2cc(C(F)(F)F)nc(S(=O)(=O)CCCC(=O)Nc3cccc(O)c3)n2)cc1OC | 84.3% [at 16 µM] |
| CC(=O)c1ccc(Nc2cc(C)nc3c(C)cc(C)cc23)cc1 | 33.5% |
| O=C(Nc1ccc(N2CCN(C(=O)c3ccccc3)CC2)cc1)c1cc2ccccc2o1 | -16.1% |
| CC(C)N(C(=O)COC(=O)c1ccccc1C(=O)c1ccc(Cl)c([N+](=O)[O-])c1)C(C)C | 94.9% |
| CCCCn1nnnc1C(c1cc2ccccc2o1)N1CCN(c2ccncc2)CC1 (configuration not stated) | -24.1% |
| N#C[C@@H]1[C@H](c2ccc(C#Cc3cccc(F)c3)cc2)[C@@H](CO)N1C(=O)C1CC1 | -26.4% |
